# From PubChem BioAssay AID485313 (National Center for Advancing Translational Sciences (NCATS), 2010)
# Among all 320,000 compounds or so, about 7,600 (2.4%) were called active. Roughly 3% stayed inconclusive and do not appear here. Shown is part of a subset that was picked to be rich in actives. Unmarked numbers belong to inactive results. Calls come from the whole dose curve; as a rule, active = well fitted activation curve with a large enough effect; inconclusive = small, poorly fitted or top-dose-only effect; inactive = no such curve, though single readings can be large or run the other way.
# Assay: qHTS Assay for NPC1 Promoter Activators; note: nearly all actives have a fitted effect of over 60% in size;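 for activation: reporter is driven by a mutant NPC1 promoter; % of control where 0% means no effect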
# Conditions: Huh7 NPC1 promoter luciferase reporter, 24 h; series mostly up to 9.22 µM; activation: at the top concentration
# In short: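 Readout is luciferase luminescence, reflecting NPC1 promoter activation in stably transfected Huh7 cells after 24 h compound exposure at 37 °C in reduced-serum medium with 10% FBS.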
# Potency is the fitted concentration of half-maximal effect.
Structure (SMILES),activation,Potency
O=C(NCCc1ccc(C(F)(F)F)cc1)c1ccc2c(c1)OCO2,-0.0657%,
Cc1cc(C)nc(N/N=C/c2c(C)oc3ccccc23)n1,-5.87%,
CCCc1nc2ccccc2c(=O)n1/N=C/c1ccc(O)c(O)c1,-8.72%,
NS(=O)(=O)c1ccccc1NC(=O)c1c(O)c2ccccc2[nH]c1=O,,562 nM (active)
CCc1nc(Nc2ccc(NC(C)=O)cc2)c2oc3ccccc3c2n1,4.77%,
O=C(NCCSc1ccccc1)c1ccco1,,3160 nM (active)
O=C(CNS(=O)(=O)c1ccc2ccccc2c1)Nc1ccc(F)c(F)c1F,-5.75%,
COc1ccccc1/C=C/C(=O)OCC(=O)NC1CCCCCC1,-2.47%,
COC(=O)/C(=C1\Oc2ccc(C(C)(C)C)cc2S1)C(F)(F)F,,3550 nM (active)
O=C(CNC(=O)c1ccc(F)cc1)c1ccccc1,,1410 nM (active)
O=C(c1ccc2nc(N3CCOCC3)sc2c1)N1CCN(c2ccc(Cl)cc2)CC1,2.53%,
O=C(NNC(=O)C1CCC1)c1ccccc1,-3%,
COc1ccc(-c2cc3ncccc3cn2)cc1,,2240 nM (active)
COc1ccc(C(=O)OCC(=O)c2cc(C)n(CC3CCCO3)c2C)cc1[N+](=O)[O-] (stereo not drawn),0.532%,
O=C(O[C@@H]1[C@H](Cc2ccccc2)NS(=O)(=O)[C@H]2C[C@@H]3C=C[C@]12O3)c1ccccc1Br,-0.546%,
C/C(=N\NS(=O)(=O)c1ccc(Br)cc1)c1cccs1,0.595%,
CN(C(=O)COC(=O)Cn1cnc2c1c(=O)n(C)c(=O)n2C)C1(C#N)CCCCC1,-0.17%,
CCN(C(=O)COC(=O)c1c(C)nn(-c2ccccc2)c1Cl)c1c(N)n(Cc2ccccc2)c(=O)[nH]c1=O,-0.895%,
Cc1cc(N2CCOCC2)nc(-c2ccc(Br)cc2)n1,1.79%,
Cc1ccc(C(=O)CSc2nc3ccccc3c(=O)n2N)o1,,3980 nM (active)
COc1ccc(C2Nc3ccccc3C(=O)N2c2ccc(Cl)cc2)cc1Cn1cc([N+](=O)[O-])cn1 (stereo not drawn),,3980 nM (active)
C/C(=N\NC(=O)c1nc(C)cc(C)n1)c1ccccc1,,1580 nM (active)

Structure (SMILES),activation,Potency
COc1cccc(C2=CC(=O)C[C@H](c3ccc(OC)c(OC)c3)C2)c1,0.572%,
Cc1ccc(Cl)cc1NC(=O)c1ccccn1,-2.16%,
O=C(COC(=O)CNC(=O)C1CCCCC1)Nc1cccc(F)c1,5.42%,
CCCN(C(=O)c1nc2nccc(C)n2n1)c1c(N)n(Cc2ccccc2)c(=O)[nH]c1=O,-1.99%,
COc1ccc(CCNC(=O)CCc2ccccc2O)cc1OC,1.23%,
NS(=O)(=O)c1ccc(N2C(=O)C3C4CC(C(Br)C4Br)C3C2=O)cc1 (stereo not drawn),-3.28%,
COc1cc(SC)ccc1C(=O)Nc1cc(C)ccn1,,3160 nM (active)
COc1ccc(OC)c(CN2CCN(C(=O)CNC(=O)c3cc(C)cc(C)c3)CC2)c1,3.16%,
CC1(C)O[C@@H]2[C@H](O1)[C@@H](COS(=O)(=O)O)O[C@H]2n1ccc(=O)[nH]c1=O,0.649%,
C/C(CC(=O)Nc1cccc(F)c1)=N\NC(=O)C(=O)NC1CCCCC1,0.249%,
COc1cc(SC)ccc1C(=O)NCCOc1ccccc1Cl,,3160 nM (active)
COc1ccc(C2(C)ON(c3ccccc3C(F)(F)F)C2=O)cc1 (stereo not drawn),-6.62%,
COc1ccc(S(=O)(=O)N2CCOCC2)cc1NC(=O)CSc1cc(C)ccc1C,0.43%,
Cc1cc(NC(=O)CSc2nnnn2-c2ccc(F)cc2)no1,-7.22%,
Cc1cccc(OCCC(=O)OCc2csc(CC(=O)Nc3ccccc3C)n2)c1,-2.87%,
O=S(=O)(NCc1ccccc1Br)c1ccccc1Br,0.992%,
Cc1cnc(CN(C)C(=O)C2CCC(=O)N(CCc3cccc(F)c3)C2)[nH]1 (stereo not drawn),-4.93%,
COc1ccc(-c2cc(C3CCN(c4ncccc4[N+](=O)[O-])CC3)[nH]n2)cc1,1.28%,
COc1ccccc1OCCNC(=O)CCNC(=O)c1ccccc1Cl,0.549%,
C=C1CCC(N(O)c2cc(C)on2)C(=C)CCC2C1CC2(C)C (stereo not drawn),-0.705%,
COc1ccc(/C=C2\CCc3ccccc3C2=O)c(OC)c1OC,17.1%,
COCCN(Cc1ccccc1)C(=O)Cc1ccc(S(=O)(=O)N2CCOCC2)s1,-0.21%,

Structure (SMILES),activation,Potency
CCN(CC(=O)Nc1cc(Cl)ccc1C)C(=O)CSCc1ccccc1,-2.25%,
COc1cc([N+](=O)[O-])ccc1NC(=O)COC(=O)CCOc1ccc(C)cc1,-18.1%,
O=C(Nc1cc(C(F)(F)F)ccc1Cl)c1cc2nc3c(c(C(F)(F)F)n2n1)CCCC3,,3160 nM (active)
Cc1cccc(NC(=O)c2cccc(C(=O)Nc3cccc(C)c3C)n2)c1C,-3.28%,
COc1ccccc1CNC(=O)CCCN1C(=O)NC2(CCCC2)C1=O,-1.89%,
COC(=O)c1ccc(NCC(=O)c2ccccc2)cc1,,2510 nM (active)
CCOC(=O)N1CCC(NC(=O)CCc2ccccc2)CC1,-2.93%,
Cc1cccc(NS(=O)(=O)c2cccc(C(=O)NNC(=O)c3ccccc3O)c2)c1,0.589%,
Cn1c2cc(B(O)O)sc2c2cnn(Cc3ccccc3F)c(=O)c21,-9.76%,
COc1ccccc1N1CCN(CC(=O)Nc2ccnn2C2CCCC2)CC1,-1.78%,
Cc1c(/C=N\NC(=O)c2cc3ccccc3o2)c2ccccc2n1C,-28.8%,
O=C(NCc1ccncc1)c1cccc(NS(=O)(=O)c2ccc(F)c(F)c2)c1,-0.614%,
Cc1nonc1NC(=O)CSc1nc2ccccc2cc1C#N,2.61%,
COC(=O)c1ccc(OC(=O)c2cnccn2)cc1,0.63%,
C=CCn1c(C)cc(C(=O)CN2C(=O)c3ccccc3C2=O)c1C,,316 nM (active)
Cc1ccc(NC(=O)C2(N3CCC3=O)CCCCC2)cc1,-6.24%,
CN(c1ccccc1)S(=O)(=O)c1ccc(C(=O)NCCc2ccccc2)cc1,16.8%,
CN(CC(=O)Nc1ccc(F)cc1)CC(=O)N1CCCCC1,-1.98%,
CC1CCCC(NC(=O)c2cc(-c3ccncc3)nc3ccccc23)C1C (stereo not drawn),4.76%,
COc1ccc(CNC(=O)c2ccc(NS(=O)(=O)c3ccc4[nH]c(=O)[nH]c4c3)cc2)cc1OC,0.755%,
Cc1nc(COc2cccc(Cl)c2)sc1C(=O)/C=C/N(C)C,18.5%,
CCOc1ccc(NC(=O)CN(C)C(=O)CSc2ccccc2)cc1OCC,-2.46%,

Structure (SMILES),activation,Potency
O=S(=O)(c1ccccc1)N(Cc1cccc(F)c1)c1ccccc1,-3.69%,
Cc1ccc(/C=C/C(=O)OCC(=O)NCc2ccc(Cl)cc2)o1,-3.5%,
C(=N\n1cnnc1)/c1cccnc1,-2.15%,
c1ccc2sc(NN=C3CCCC3)nc2c1,,1410 nM (active)
CCC(CC)c1nnc(NC(=O)/C=C/c2ccco2)s1,22.7%,
Cc1nc(-c2ccc([N+](=O)[O-])cc2)c(-c2ccccc2)o1,-1.23%,
Brc1ccc(CN2CC[C@H]3C=CCc4cccc(c43)C2)cc1,-2.1%,
COc1cccc(C(=O)Nc2ccc(N3CCN(C(=O)c4ccco4)CC3)cc2)c1,-33.8%,
O=C(Oc1cccc(NC2=NS(=O)(=O)c3ccccc32)c1)c1ccncc1,2.13%,
CCN(CC(=O)Nc1ccccc1C(F)(F)F)C(=O)C1CCN(C(=O)Nc2ccccc2)CC1,1.23%,
Cc1ccnc(NC(=O)c2ccc(NC(=O)c3ccco3)cc2)c1,,3980 nM (active)
O=C(CCNC(=O)c1ccc(Br)cc1)NCCCc1ccccc1,0.35%,
CC(=O)c1ccc(S(=O)(=O)N2CCN(C(=O)/C=C/c3ccc4ccccc4n3)CC2)cc1,-11.2%,
CCOc1ccc(C(O)Cc2nc3ccccc3n2C)cc1 (stereo not drawn),27.8%,
COc1ccccc1C(=O)NC(=O)COC(=O)C1CC1,2.15%,
COc1cc2ccccc2cc1C(=O)Nc1ccccc1C,27%,
Cc1cc(OCc2cc(C(=O)NCc3cc(C(C)C)no3)no2)cc(C)c1Cl,,1410 nM (active)
Cc1ccc(C(=O)N/C(=C/c2cccs2)C(=O)NCC2CCCO2)cc1 (stereo not drawn),-0.594%,
CC(=O)c1ccc(N2CCN(CC(O)c3ccccc3)CC2)cc1 (stereo not drawn),-7.6%,
Nc1ncc(-c2cc3ccccc3oc2=O)s1,,2510 nM (active)
CC(=O)c1sc(NC(=O)c2ccc(C)cc2)nc1C,,1580 nM (active)
C/C(N)=C(/C#N)C(=O)COC(=O)CNS(=O)(=O)c1ccc(C)cc1,-4.23%,

Structure (SMILES),activation,Potency
Cc1cccc(-c2noc(CCC(=O)NC3CCCC3)n2)c1,12.3%,
NC(=O)CSc1nnc(NC(=O)c2ccc(Br)o2)s1,18.3%,
CC(C)c1ccc(C(=O)NCCCc2ccccc2)cc1,,2820 nM (active)
Cc1ccc(C(=O)Cn2cc([N+](=O)[O-])nc2C)cc1,0.0934%,
CCN1CCN(C(=O)N[C@@H](C(=O)N[C@@H]2C(=O)N3C(C(=O)O)=C(CSc4nnnn4C)CS[C@H]23)c2ccc(O)cc2)C(=O)C1=O,-2.2%,
NC(=O)Cc1ccc2sc(-c3ccccc3)nc2c1,,3550 nM (active)
COc1ccc(C(=O)NCC2CCCCC2)cc1S(=O)(=O)N1CCCC1,-5.34%,
Cc1ccc(C(=O)CNc2ccc(F)cc2)cc1,-1.15%,
Cc1ccc(C(=O)c2c(NC(=O)c3ccccc3)sc(C)c2C)cc1,0.539%,
CCC(C)N(C(=O)CSc1nnnn1-c1ccccc1OC)C1CCS(=O)(=O)C1 (stereo not drawn),4.75%,
O=C(N/N=C/c1ccc2c(c1)OCO2)C(=O)N1CCCC1,26.8%,
N#C/C(=C(/O)COC(=O)COc1ccc(Cl)cc1)c1nc2ccccc2[nH]1,-1.83%,
O=C(Nc1ccc(NC(=O)c2ccccc2F)cc1)c1ccccc1F,-6.42%,
CC(NC(=O)Nc1cccc([N+](=O)[O-])c1)c1ccc2c(c1)OCO2 (stereo not drawn),-3.91%,
Nc1c(N(CCCO)C(=O)C2CCCC2)c(=O)[nH]c(=O)n1Cc1ccccc1,0.384%,
CC1CC2C3CCC4=CC(=O)C=C[C@]4(C)[C@@]3(F)[C@@H](O)C[C@]2(C)[C@@]1(O)C(=O)CO (stereo partly drawn),4.26% [at 46.1 µM],
C=C(C)C(=O)Nc1cccc(C2=NOC3(C2)C[C@H](C(N)=O)N(C(=O)C(c2ccccc2)c2ccccc2)C3)c1 (stereo partly drawn),-5.61%,
Nc1ncc(CN2CCCC(C(=O)Nc3ccc(-c4ccco4)cc3)C2)cn1 (stereo not drawn),-12.3%,
CCOC(=O)c1c(C)[nH]c(C(=O)OCC(=O)N2CCCC2=O)c1C,-3.33%,
Cc1ccc(OC(=O)c2c(C)nn(-c3ccccc3)c2C)cc1,,2820 nM (active)
